Measured values taken from PubChem BioAssay.
Values without a mark were called inactive. For some assays here: Measured potencies and affinities stand elsewhere. The source made the active and inactive calls. Unless noted, no rule for the calls is given here.

How the values were obtained:
[1] = antimalarial activity against Dd2 strain (AID 2302;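 active = growth inhibition above 50% at the single 2 µM test dose, taken to imply half-maximal potency below 2 µM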;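 also: 0% = DMSO untreated growth and 100% = chloroquine plus artemisinin killed control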); conditions: P. falciparum Dd2 in RBCs, LDH growth readout, 72 h; at 2 µM; active compounds read high
[2] = HepG2 cytotoxicity, primary screen, cytotoxicity control for P. falciparum antimalarial project, cell-based, ATP luminescence (AID 2303;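 active = inhibition above 50%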;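 also: 0% = DMSO wells and 100% = digitonin-killed cells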); conditions: HepG2 viability, 24-48 h, at 10 µM, active compounds read high
[3] = target: L-lactate dehydrogenase (Plasmodium falciparum (isolate CDC / Honduras)) (UniProt Q27743); test: PfLDH activity inhibition – cell lysate, 3D7 strain, counter-screen for P. falciparum growth inhibition project (AID 2304);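 also: 0% = vehicle and 100% = reference inhibitor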; conditions: P. falciparum 3D7 crude extract, LDH APAD/NBT absorbance; at 2 µM; active compounds read high
Sequence of L-lactate dehydrogenase (Plasmodium falciparum (isolate CDC / Honduras)) (Q27743 whole entry, looked up): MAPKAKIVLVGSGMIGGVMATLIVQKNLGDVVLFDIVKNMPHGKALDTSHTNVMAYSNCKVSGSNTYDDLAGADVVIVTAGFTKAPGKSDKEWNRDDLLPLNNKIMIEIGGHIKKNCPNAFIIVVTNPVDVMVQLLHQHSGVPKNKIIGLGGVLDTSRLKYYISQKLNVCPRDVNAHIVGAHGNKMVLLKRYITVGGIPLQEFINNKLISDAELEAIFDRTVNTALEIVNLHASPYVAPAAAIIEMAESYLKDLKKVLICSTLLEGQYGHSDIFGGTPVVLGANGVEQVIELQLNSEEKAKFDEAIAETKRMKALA

[4] = inhibition of 3D7 malaria parasite growth – strain 3D7 (AID 2306);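 also: 0% = DMSO wells and 100% = chloroquine plus artemisinin control wells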; conditions: P. falciparum 3D7 erythrocytic growth, LDH absorbance, 72 h; at 2 µM; active compounds read high
[5] = target: Calcium-dependent protein kinase 1 (Plasmodium falciparum (isolate 3D7)) (UniProt P62344); test: PfCDPK1 kinase inhibitors, biochemical, TCAMS library (AID 1159585; cut-off not given, nearly all actives have IC50 up to about 0.98 µM;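 also: inhibitors leave more ATP so luminescence rises with inhibition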); conditions: recombinant PfCDPK1, Kinase-Glo ATP depletion luminescence
Sequence of Calcium-dependent protein kinase 1 (Plasmodium falciparum (isolate 3D7)) (P62344 whole entry, looked up): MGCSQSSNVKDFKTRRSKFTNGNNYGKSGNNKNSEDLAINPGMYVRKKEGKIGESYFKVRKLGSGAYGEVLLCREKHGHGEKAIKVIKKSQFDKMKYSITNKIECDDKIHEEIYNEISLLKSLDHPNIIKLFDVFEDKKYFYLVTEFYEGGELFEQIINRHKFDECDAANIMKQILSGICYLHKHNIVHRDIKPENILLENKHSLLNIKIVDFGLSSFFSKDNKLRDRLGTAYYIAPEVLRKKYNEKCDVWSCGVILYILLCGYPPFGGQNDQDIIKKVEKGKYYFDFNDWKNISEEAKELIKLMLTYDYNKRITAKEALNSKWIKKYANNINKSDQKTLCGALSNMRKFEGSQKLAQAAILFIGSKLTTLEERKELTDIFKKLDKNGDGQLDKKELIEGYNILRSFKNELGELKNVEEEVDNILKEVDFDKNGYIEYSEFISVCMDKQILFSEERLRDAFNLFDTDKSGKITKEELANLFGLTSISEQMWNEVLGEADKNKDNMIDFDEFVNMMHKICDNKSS

[6] = target: Plasmodium falciparum protein kinase 6 (PK6, PF3D7_1337100) (UniProt Q8IDW1); test: PfPK6 kinase inhibitors, biochemical, TCAMS library (AID 1159586); conditions: recombinant PfPK6, Kinase-Glo ATP depletion luminescence
Sequence of Plasmodium falciparum protein kinase 6 (PK6, PF3D7_1337100) (Q8IDW1 1-305): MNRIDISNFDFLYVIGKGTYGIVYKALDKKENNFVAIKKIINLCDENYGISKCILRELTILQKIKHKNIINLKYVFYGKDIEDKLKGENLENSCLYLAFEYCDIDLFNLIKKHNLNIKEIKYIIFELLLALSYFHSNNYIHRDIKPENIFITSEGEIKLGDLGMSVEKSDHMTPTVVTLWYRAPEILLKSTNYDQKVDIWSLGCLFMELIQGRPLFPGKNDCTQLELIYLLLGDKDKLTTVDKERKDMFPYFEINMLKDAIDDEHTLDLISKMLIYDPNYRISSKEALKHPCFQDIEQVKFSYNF

[7] = target: Protein kinase 7 (PK7), Plasmodium falciparum 3D7 (PF3D7_0213400) (UniProt Q7YTF7); test: inhibition of Plasmodium PK7 catalytic activity – biochemical, TCAMS antimalarial set, Kinase-Glo luminescence (AID 1159587); conditions: recombinant PfPK7, Kinase-Glo ATP depletion luminescence
Sequence of Protein kinase 7 (PK7), Plasmodium falciparum 3D7 (PF3D7_0213400) (Q7YTF7 1-343): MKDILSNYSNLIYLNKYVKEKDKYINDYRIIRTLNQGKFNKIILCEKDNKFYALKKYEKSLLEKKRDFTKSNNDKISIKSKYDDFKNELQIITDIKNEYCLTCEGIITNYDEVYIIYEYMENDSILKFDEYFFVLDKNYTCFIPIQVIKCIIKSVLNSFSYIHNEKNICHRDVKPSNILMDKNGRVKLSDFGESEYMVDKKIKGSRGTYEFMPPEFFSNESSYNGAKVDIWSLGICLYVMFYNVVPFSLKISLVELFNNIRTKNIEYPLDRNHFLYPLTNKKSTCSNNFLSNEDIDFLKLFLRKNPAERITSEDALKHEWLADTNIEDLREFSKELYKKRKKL

[8] = target: Calcium-dependent protein kinase 4 (Plasmodium falciparum (isolate 3D7)) (UniProt Q8IBS5); test: PfCDPK4 kinase inhibitors, biochemical, TCAMS library (AID 1159588; cut-off not given, nearly all actives have IC50 up to about 0.91 µM); conditions: recombinant PfCDPK4, Kinase-Glo ATP depletion luminescence
Sequence of Calcium-dependent protein kinase 4 (Plasmodium falciparum (isolate 3D7)) (Q8IBS5 whole entry, looked up): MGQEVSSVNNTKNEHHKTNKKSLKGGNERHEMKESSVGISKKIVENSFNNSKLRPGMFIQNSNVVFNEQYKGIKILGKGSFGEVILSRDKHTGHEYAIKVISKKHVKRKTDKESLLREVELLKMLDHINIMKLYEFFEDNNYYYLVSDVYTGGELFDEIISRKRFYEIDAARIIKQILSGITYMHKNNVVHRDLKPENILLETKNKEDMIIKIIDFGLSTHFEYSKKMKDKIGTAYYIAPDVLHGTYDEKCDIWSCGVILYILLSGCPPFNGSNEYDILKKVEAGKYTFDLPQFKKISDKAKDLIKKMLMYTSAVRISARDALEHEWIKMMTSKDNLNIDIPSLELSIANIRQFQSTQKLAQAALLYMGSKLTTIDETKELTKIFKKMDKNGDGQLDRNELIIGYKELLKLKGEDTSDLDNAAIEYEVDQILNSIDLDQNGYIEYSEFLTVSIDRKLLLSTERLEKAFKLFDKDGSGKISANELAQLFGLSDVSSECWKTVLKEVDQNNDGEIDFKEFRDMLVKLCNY

Row | SMILES | growth inhibition [1] | inhibition [2] | inhibition [3] | growth inhibition [4] | outcome [5] | outcome [6] | outcome [7] | outcome [8]
1 | Fc1ccc2nc(-c3ccc(-c4ccc(CN5CCC(CCN6CCCCC6)CC5)cc4)s3)[nH]c2c1 | 101% (active) | 96% (active) | 3% | 101% (active) | inactive | inactive | inactive | inactive
2 | COc1ccc2nccc([C@@H](O)CN3CCC(NCc4cc5c(F)ccc(F)c5[nH]4)CC3)c2c1 | 67% (active) | 29% | 0% | 100% (active) | inactive | inactive | inactive | inactive
3 | CNC(=C[N+](=O)[O-])NCCSCc1cc(C)c(CN(C)C)s1 | 96% (active) | 48% | -1% | 98% (active) | inactive | inactive | inactive | inactive
4 | CCCOc1cc(Cc2cnc(N)nc2N)cc(OC)c1OC | 1% | 21% | 8% | 85% (active) | inactive | inactive | inactive | inactive
5 | COc1ccc(NC(=O)/C=C/c2cc(F)cc(C(F)(F)F)c2)cc1OCCN(C(C)C)C(C)C | 21% | 18% | -3% | 97% (active) | inactive | inactive | inactive | inactive
6 | O=C(Nc1cccc(-c2ccc(-c3nc4ccc(C(F)(F)F)cc4[nH]3)cc2)c1)c1ccncc1 | 90% (active) | 79% (active) | -1% | 100% (active) | inactive | inactive | inactive | inactive
7 | CN1CCN(CCCN(Cc2ccc(-c3ccc(CNCCc4ccccc4)cc3)cc2)C(=O)c2cccs2)CC1 | 78% (active) | 32% | 3% | 98% (active) | inactive | inactive | inactive | inactive
8 | COc1ccccc1C1CC(c2ccc(Br)cc2)=NN1C(=O)c1ccccc1 (stereo not given) | 59% (active) | 12% | -6% | 85% (active) | inactive | inactive | inactive | inactive
9 | CC(=O)Nc1nc(C(=O)Nc2cccc(-c3cccc(-c4nc5ccccc5[nH]4)c3)c2)cs1 | 82% (active) | 31% | 0% | 100% (active) | inactive | inactive | inactive | inactive
10 | CN(C)c1ccc(CN2CCC(CNC(=O)c3cc(-c4ccccc4Cl)cs3)C2)cc1 (stereo not given) | 5% | 29% | -3% | 91% (active) | inactive | inactive | inactive | inactive
11 | O=S(=O)(c1ccc(OC(F)(F)F)cc1)C1C[C@H]2CC[C@@H](C1)N2S(=O)(=O)c1ccc(Cl)c(C(F)(F)F)c1 (stereo not given in full) | 95% (active) | 1% | -5% | 100% (active) | inactive | inactive | inactive | inactive
12 | CCN(CC)CCCCNc1cc(-c2[nH]c(C(C)(C)C)nc2-c2ccc3cc(OC)ccc3c2)ccn1 | 76% (active) | 23% | 5% | 85% (active) | inactive | inactive | inactive | inactive
13 | CN1CCN(CC(=O)Nc2cccc(-c3ccc(-c4nc5ccc(C(F)(F)F)cc5[nH]4)cc3)c2)CC1 | 94% (active) | 37% | -3% | 102% (active) | inactive | inactive | inactive | inactive
14 | Cc1cccc2[nH]c(-c3ccc(-c4ccc(CN5CCC(CO)CC5)cc4)s3)nc12 | 82% (active) | 15% | -10% | 101% (active) | inactive | inactive | inactive | inactive
15 | O=C(NC1CC1)c1ccc(N2CCCC(COc3ccccc3F)C2)nc1 (stereo not given) | 92% (active) | 8% | -2% | 87% (active) | inactive | inactive | inactive | inactive
16 | O=C(Nc1ccc(Cl)cc1)N(CC1C[C@H]2CC[C@@H](C1)N2Cc1ccc(C(F)(F)F)cc1)c1ccc(N2CCOCC2)c(F)c1 (stereo not given in full) | 36% | 31% | 0% | 85% (active) | inactive | inactive | inactive | inactive
17 | COc1ccc(S(=O)(=O)NC2CCN(c3ccnc4cc(Cl)ccc34)C2)cc1 (stereo not given) | 86% (active) | 12% | -2% | 100% (active) | inactive | inactive | inactive | inactive
18 | O=c1ccc(CNc2nc(NCCc3ccccc3)nc3ccc(Cl)cc23)c[nH]1 | 16% | 9% | 2% | 99% (active) | inactive | inactive | inactive | inactive
19 | CCN(c1ccccc1)S(=O)(=O)c1ccc(NC(=O)c2cc(-c3cc(C)ccc3O)n[nH]2)cc1 | 55% (active) | 49% | -3% | 99% (active) | inactive | inactive | inactive | inactive
20 | CCc1c(C)nc(-n2nc(C)cc2NC(=O)C2c3ccccc3Oc3ccccc32)[nH]c1=O | 80% (active) | 37% | 1% | 89% (active) | inactive | inactive | inactive | inactive

Row | SMILES | growth inhibition [1] | inhibition [2] | inhibition [3] | growth inhibition [4] | outcome [5] | outcome [6] | outcome [7] | outcome [8]
21 | COc1ccc(CCNCCCCCCNCCc2ccccc2Cl)cc1OC | 3% | 13% | -1% | 96% (active) | inactive | inactive | inactive | inactive
22 | Fc1ccc2nc(-c3ccc(-c4ccc(CNCC5CCCO5)cc4)s3)[nH]c2c1 (stereo not given) | 99% (active) | 30% | -2% | 100% (active) | inactive | inactive | inactive | inactive
23 | COc1ccc2c(NN=Cc3ccccc3)cc(C)nc2c1 | 49% | -2% | -2% | 100% (active) | inactive | inactive | inactive | inactive
24 | Cc1ccc(C)c(NC(=O)NCCNc2ccnc(Nc3ccc(F)cc3)n2)c1 | 5% | 21% | 6% | 97% (active) | inactive | inactive | inactive | inactive
25 | O=C(NCc1ccccc1)C1Cc2c([nH]c3ccc(Br)cc23)C2(CCN(Cc3ccccc3)CC2)N1 (stereo not given) | 70% (active) | 15% | 1% | 98% (active) | inactive | inactive | inactive | inactive
26 | Cc1cccc2[nH]c(-c3cccc(-c4cccc(CNCc5cnn(-c6ccccc6)n5)c4)c3)nc12 | 38% | 12% | 1% | 99% (active) | inactive | inactive | inactive | inactive
27 | COc1cc(N)cc2sc(N)nc12 | 99% (active) | 0% | -2% | 99% (active) | inactive | inactive | inactive | inactive
28 | COc1cccc(CN2Cc3ccccc3OC3(CCN(Cc4c[nH]c5cnccc45)CC3)C2)c1 | 83% (active) | 39% | -3% | 83% (active) | inactive | inactive | inactive | inactive
29 | CC(=O)Nc1nc(C(=O)Nc2ccc(-c3ccc(-c4nc5ccc(F)cc5[nH]4)cc3)cc2)cs1 | 33% | 17% | -5% | 100% (active) | inactive | inactive | inactive | inactive
30 | COC(=O)c1cccc(CNCc2ccc(-c3ccc(-c4nc5c(C)cccc5[nH]4)cc3)cc2)c1 | 86% (active) | 17% | 3% | 102% (active) | inactive | inactive | inactive | inactive
31 | O=C(Nc1cccc(N2CCC(NCc3cnn(-c4cccc(F)c4)c3)CC2)c1)c1ccncc1 | 40% | 50% (active) | 4% | 84% (active) | inactive | inactive | inactive | inactive
32 | N#Cc1ccc(-c2ccc(C(=O)NCCCCN3CC=C(c4ccc5c(c4OCC4CC4)CCCC5)CC3)cc2)cc1 | 83% (active) | 22% | 4% | 100% (active) | inactive | inactive | inactive | inactive
33 | Cc1ccc(Cn2nc(Cl)c(N3CCNCC3)cc2=O)cc1NC(=O)Nc1ccc(-c2ccccc2)cc1 | 97% (active) | 100% (active) | -5% | 98% (active) | inactive | inactive | inactive | inactive
34 | CCCC(=O)Nc1ccc(OCCCN(Cc2cccc(C(F)(F)F)c2)c2ccc(C#N)c(C(F)(F)F)c2)cc1 | 89% (active) | -12% | -5% | 90% (active) | inactive | inactive | inactive | inactive
35 | Cc1cc(N(C)C)nc(Nc2ccc(NC(=O)CCc3ccccc3)cc2)n1 | 84% (active) | 20% | 1% | 100% (active) | inactive | inactive | inactive | inactive
36 | O=C(Nc1ccc(Cl)cc1)c1ccc(CN2CCCN(Cc3cccc(O)c3)CC2)cc1 | 69% (active) | 52% (active) | 4% | 100% (active) | inactive | inactive | inactive | inactive
37 | COc1cc2nc(Nc3ccc4c(ccn4Cc4ccccc4)c3)nc(Nc3ccc4c(ccn4Cc4ccccc4)c3)c2cc1OC | 80% (active) | -6% | 2% | 89% (active) | inactive | inactive | inactive | inactive
38 | CC1(C)N=C(N)N=C(N)N1c1ccc(Oc2ccc(Cl)cc2)c(Cl)c1 | 20% | 13% | -2% | 97% (active) | inactive | inactive | inactive | inactive
39 | N#Cc1ccc2c(c1)CN(C1CCC(NC(=O)/C=C/c3cc(C(F)(F)F)cc(C(F)(F)F)c3)CC1)CCC2 (stereo not given) | 4% | 34% | -4% | 95% (active) | inactive | inactive | inactive | inactive
40 | CC(C)(C)c1ccc(CNC(=O)/C=C/c2ccc(-c3nc4ccc(C(C)(C)C)cc4[nH]3)cc2)cc1 | 66% (active) | 35% | -2% | 100% (active) | inactive | inactive | inactive | inactive
